Here are results for 92 compounds from PubChem BioAssay AID449762 (Southern Research Specialized Biocontainment Screening …, 2010).

Where “and” joins values, the source holds several entries; their conditions need not be identical. Equal values may be shown once. The campaign covered roughly 330,000 compounds. About 1,900 (0.58%) were called active. Not shown: some 4% with an inconclusive outcome. The list is a sample of the results. Potency and affinity values are given separately. A number with no mark means an inactive call. Rule as the data show it: inconclusive = inhibition above about 70% without an active follow-up result; inactive = below that.

This test in a line: M. tuberculosis growth inhibition, HTS (AID 449762).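 Also: bacterial growth assessed after seven days of incubation.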 To be noted: M. tuberculosis H37Rv growth inhibition, 7H9 media; at 25 µM; active compounds read high.
A word on the inhibition: it is the relative decrease from the control value, in per cent. `CNC(=O)CSCc1cnn(-c2ccccc2)c1-n1cccc1`: the inhibition is -0.17%. As for `Nc1ccc(S(=O)(=O)N2CCCC2C(=O)O)cc1` (configuration not stated), the figure is -7.07%; as for `Nc1nonc1C(=O)NCCNCc1cc(Br)ccc1OCc1ccccc1F`, 14.5%; as for `Nc1nonc1C(=O)NCCNCc1ccccc1OCc1ccccc1F`, 2.36%. As for `COc1ccc(N(CC(=O)NC2CC3CCC2C3)S(=O)(=O)c2ccc(C)c([N+](=O)[O-])c2)cc1` (configuration not stated), the figure is 2.1%; as for `O=C(COc1ccc(-n2ccnc2)cc1)Nc1cccc(Cl)c1`, -3.44%. As to `COc1cc(NC(=O)COc2ccc(-n3ccnc3)cc2)cc(OC)c1`, the inhibition is 38.6%. As to `Cc1ccc(C(=O)N2CCN(c3ccc([N+](=O)[O-])c(NCc4cccnc4)c3)CC2)cc1`, the inhibition is 0.99%.

As to `COc1cc(/C=c2\s/c(=C\C(=O)C(C)(C)C)[nH]c2=O)cc(OC)c1OC`, the inhibition was 69%. Take `CC(C)(C)C(=O)/C=c1\[nH]c(=O)/c(=C\c2ccccc2F)s1`: the inhibition is 48.4%. The figure for `O=C(Nc1c(C(=O)NCc2ccco2)cnn1-c1ccccc1)c1ccc(F)cc1` is 3.13%; for `COc1ccc(C(=O)Nc2nnc(S(=O)(=O)Cc3ccccc3)s2)cc1` it is 8.58%; for `O=C(N/N=C/c1ccccc1)C(=O)N/N=C/c1ccccc1` it is 2.46%. As for `O=C(CC1CCCC1)N1CCN(S(=O)(=O)c2ccc(F)cc2)CC1`, the figure is -4.71%; as for `COC(=O)c1ccccc1NC(=O)COC(=O)CSc1nnc(N)s1`, 0.97%. As for `CC(C)(C)OC(=O)NCCCCCNC(=O)c1[nH]cnc1C(=O)Nc1ccon1`, the figure is -5.82%. For `COc1ccc(NC(=O)NCc2cccnc2)cc1OC`, the inhibition is -5.2%. The figure for `COC(=O)Cn1nc(-c2ccccc2)c2ccccc2c1=O` is 65.5%.

In the case of `COC(=O)Cn1nc(-c2ccccc2)c2ccccc21`, the inhibition is 31.4%. As for `Cc1ccccc1C(=O)N1CCC(C(=O)N(CC(C)C)c2c(N)n(CC(C)C)c(=O)[nH]c2=O)CC1`, the figure is -6.17%; as for `COC(=O)[C@H](CCSC)NC(=O)NCc1cccs1`, -7.69%. As for `Cc1cccc(NC(=O)C2CCN(c3nccc(C)n3)CC2)c1`, the figure is 3.71%. The figure for `Cc1cc(C)nc(N2CCC(C(=O)Nc3cccc(C(F)(F)F)c3)CC2)n1` is -14.2%.

Turning to `CCOC(=O)c1cn(CC)c2cc(Cl)c([N+](=O)[O-])cc2c1=O`, the inhibition is 9.8%.

Consider `CCCN1CCN(C2CCCCC2NS(=O)(=O)c2ccccc2)CC1` (configuration not stated), for which the inhibition is -5.87%. On to `OC(COC(c1ccc(F)cc1)c1ccc(F)cc1)CN1CCc2ccccc2C1` (configuration not stated), for which the inhibition is 28.2%. As for `OC(COC(c1ccccc1)c1ccccc1)CN1CCc2ccccc2C1` (configuration not stated), the figure is 4.67%.

Turning to `CCOc1ccc(Oc2nc(NCC(C)C)nc(N(C)C)n2)nn1`, the inhibition was -2.04%.

For `COC(=O)Cn1c(=O)oc2ccc(C)cc21`, the inhibition is -1.52%.

Regarding `COc1cc(NC(=O)CCc2c(C)nc3nc(C)nn3c2C)cc(OC)c1`, the inhibition is 2.33%. The figure for `COC(=O)c1ncccc1SC` is -6.32%; for `COC(=O)c1sccc1NC(=O)CSc1cccc(Cl)c1Cl` it is 11%. As for `COc1ccc(-c2noc(C3CCCN(S(=O)(=O)c4ccc(C)c(Cl)c4)C3)n2)cc1OC` (configuration not stated), the figure is -3.19%; as for `CCCC(C)NC(=O)COc1ccc(S(=O)(=O)c2ccc(OCC(=O)NC(C)CCC)cc2)cc1` (configuration not stated), -8.03%; as for `O=C(Nc1cccnc1)C1CCN(S(=O)(=O)c2ccc(Cl)cc2)CC1`, 0.94%.

Turning to `CSCCC(NC(=O)CCC(=O)OC1CC[C@H]2[C@@H]3CC[C@H]4CC(=O)CC[C@]4(C)[C@H]3CC[C@]12C)C(=O)O` (some centres not stated), the inhibition was 2.77%.

For the compound `CCOC(=O)c1c(NC(=O)CSc2nnc(C)s2)sc2c1CCC(CC)C2` (configuration not stated), the inhibition was -2.5%. The figure for `COC(=O)C1=C(N)OC2=C(C(=O)CC(C)(C)C2)C1c1ccccc1OCC#N` (configuration not stated) is 4.16%; for `Cc1ccc(NC(=O)C2CCCN(c3ncccn3)C2)c(C)c1` (configuration not stated) it is 7.16%; for `CCCc1ccc2oc(C(=O)N(C)Cc3cnccn3)c(C)c2c1` it is -5.84%. As to `CCCc1ccc2oc(C(=O)N(C)Cc3ccn[nH]3)c(C)c2c1`, the inhibition is 4.45%.

Consider `Cc1cc(C)c(NC(=O)CSc2nnc(CN3CCOCC3)n2C)c(C)c1`, for which the inhibition was -5.19%.

Turning to `Cc1ccc(NC(=O)CSc2nnc(Cc3ccccc3)o2)cc1`, the inhibition was -3.22%. The figure for `Cc1cccc(NC(=O)CSc2nnc(Cc3ccccc3)o2)c1` is 9.03%. As for `O=C(COC(=O)CCC(=O)c1ccc(F)cc1)NC1CCCCC1`, the figure is -5.44%; as for `CC1(C)NC(C(=O)O)Cc2c1[nH]c1ccccc21` (configuration not stated), -1.33%. `CC12CCC(=O)N1C(C(=O)O)Cc1c2[nH]c2ccccc12` (configuration not stated): the inhibition is 6.77%. The figure for `CC1Cc2ccccc2N1CC(=O)Nc1cccc(S(N)(=O)=O)c1` (configuration not stated) is 3.61%. As for `CCOc1ccc(CCNC(=O)c2nn(C)c3c2CS(=O)(=O)c2ccccc2-3)cc1OCC`, the figure is 3.57%.

For `O=C(NC1=NCCS1)C1CCN(S(=O)(=O)c2cc([N+](=O)[O-])ccc2Cl)CC1`, the inhibition is -7.02%.

`O=C(NC1CC1)C1CCN(S(=O)(=O)c2cc([N+](=O)[O-])ccc2Cl)CC1`: the inhibition is -3.67%. As for `CCN(Cc1cnn(C)c1)C(=O)c1cc(COc2cc(C)c(Cl)c(C)c2)on1`, the figure is 10%; as for `CC(=O)c1cccc(OCc2cc(C(=O)N(C)CCc3cnn(C)c3)no2)c1`, 1.92%; as for `COc1ccc(Cl)cc1Nc1cc(C)nc2nc(C)nn12`, 2.13%. The figure for `OC(CN1CC=C(/C=C/c2ccc(Br)cc2)CC1)c1ccccc1` (configuration not stated) is 10.3%; for `COc1ccc(/C=C/C2=CCN(C)CC2)cc1` it is -5.45%.

For `Cc1cc(C(=O)NCC(=O)Nc2c(C)cccc2C)c2ccccc2n1`, the inhibition is -6.3%. As for `O=C(NCCCN1CCOCC1)C1CCN(S(=O)(=O)c2ccccc2)CC1`, the figure is -0.05%; as for `O=C(N/N=C/c1ccc(-c2ccc(S(=O)(=O)Nc3ncccn3)cc2)o1)c1cc2ccccc2cc1O`, -7.05%; as for `CCCOc1ccc(C(=O)N/N=C/c2ccc(-c3ccc(S(=O)(=O)Nc4ncccn4)cc3)o2)cc1`, 7.99%.

Consider `CCC1CCC(C(=O)NNC(=O)OC)CC1` (configuration not stated), for which the inhibition is -7.14%. The figure for `COc1cccc(Nc2nnc(SCC(=O)Nc3sccc3C(N)=O)s2)c1` is 0.87%; for `Cn1c(NC(=O)C[n+]2cc(-c3ccc(Cl)cc3)n3c2CCC3)cc(=O)n(C)c1=O` it is -2.19%; for `Cc1ccc(C(=O)C[n+]2cc(-c3ccccc3)n3c2CCCCC3)cc1` it is 2.54% and -2.93%. In the case of `Cc1ccc(NC(=O)C[n+]2cc(-c3ccccc3)n3c2CCC3)cc1`, the inhibition was 5.89%. On to `COc1ccc(C(=O)C[n+]2cc(-c3ccc(OC)cc3)n3c2CCCC3)cc1`, for which the inhibition is 5.06%. As for `Cc1ccc(-c2c[n+](CC(=O)c3cccs3)c3n2CCC3)cc1`, the figure is -3.4%.

On to `Cc1ccc(-c2c[n+](CC(=O)Nc3c(C)cccc3C)c3n2CCC3)cc1`, for which the inhibition is 11.9%. For the compound `Cc1c(C(=O)N2CCOCC2)cc(C(C)(C)C)n1-c1ccccc1`, the inhibition was -3.73%.

In the case of `O=C(OCCNc1nc(-c2ccccc2)nc2ccccc12)c1cccnc1`, the inhibition was 10.2%. Turning to `COc1ccccc1NC(=O)CN1CCN(C(=O)C2CCCO2)CC1` (configuration not stated), the inhibition is -18.2%. As for `NC(=O)CSc1nnc(-c2cc(-c3cccs3)nc3ccccc23)o1`, the inhibition is 5.91%. Consider `Cc1sc(NC(=O)CN2CCCC2)nc1-c1ccc2c(c1)CCN2C(=O)c1cccc(F)c1`, for which the inhibition is 9.15%. The figure for `CN(C)C(=N)c1n[nH]nc1SCc1ccc(Cl)c(Cl)c1` is -2.06%. As for `CCOc1ccc(N2C(=O)c3ccc(C(=O)OCc4c(C)noc4C)cc3C2=O)cc1`, the figure is -11.4%. The figure for `CCCN(CC1CC1)C(=O)COC(=O)c1oc2ccc(OCC)cc2c1C` is 2.37%. `COc1ccc(CNC(=O)c2cc(C3CC3)on2)cc1`: the inhibition is 8.82%. The figure for `O=C(NC(=S)N1CCc2ccccc21)c1ccccc1Br` is 6.29%; for `O=C(c1ccc(Br)o1)N1CCc2ccccc21` it is -3.15%. In the case of `CC(OC(=O)c1cccnc1Cl)C(=O)Nc1ccc2c(c1)OCO2` (configuration not stated), the inhibition is 0.24%. As for `C=CCOc1cccc(C2C(C(=O)c3ccco3)=C(O)C(=O)N2CCN(CC)CC)c1` (configuration not stated), the figure is -1.23%. For `CCOC(=O)c1ccc(-c2ccc(C=O)o2)cc1`, the inhibition was 12.7%. As to `CCCOC(=O)c1cc(-c2ccc(C=O)o2)ccc1Cl`, the inhibition was 9.94%.

For the compound `CC(C)(C)NC(=O)COC(=O)c1ccc(S(=O)(=O)N2CCCC2)cc1`, the inhibition is 5.11%. Take `Cc1nnc(N2C(=O)c3cccc4c([N+](=O)[O-])ccc(c34)C2=O)s1`: the inhibition is -2.32%.

As to `CN(C)CCCN1C(=O)c2cccc3c([N+](=O)[O-])ccc(c23)C1=O`, the inhibition was 36.5%. The figure for `Cc1ccc(S(=O)(=O)NCC(=O)OCC(=O)Nc2cccc(S(=O)(=O)NC3=NCCCCC3)c2)cc1` is 7.74%. The figure for `COCCn1cnnc1SCC(=O)Nc1cccc(S(=O)(=O)N(C)c2ccccc2)c1` is -4.95%; for `COc1cc(OC)c(C(=O)Nc2cccnc2)cc1OC` it is 3.08%; for `CN(C)c1ncc(S(=O)(=O)c2ccccc2)c(N)n1` it is -5.65%. As for `CN1CCN(C2=Cc3ccccc3Sc3cc(F)ccc32)CC1`, the figure is -12.7%; as for `CN1CCN(c2ccc(F)cc2N)CC1`, -0.88%.
